# Experimental data from PubChem BioAssay (NCATS).
# Results filed as inconclusive are left out. Where a call stands in place of a potency, no number is given. The source made the active and inactive calls. Unless noted, calls follow the shape of the dose curve; as a rule, active = well fitted inhibition curve with a large enough effect; inconclusive = small, poorly fitted or top-dose-only effect; inactive = no such curve, though single readings can be large or run the other way.
# Target: Aldehyde dehydrogenase, mitochondrial (Homo sapiens) (UniProt P05091)
# Assay: qHTS for Inhibitors of the Aldehyde Dehydrogenase Family (ALDH2) Confirmatory screens (AID 2061303; active = well fitted inhibition curve with a large enough effect; title and protocol of this record describe different tests; also: nearly all actives have a fitted effect of over 45% in size)
# Settings: ALDH inhibition qHTS; series mostly up to 45.4 µM
# Potency is read from the fitted curve at half-maximal effect.
row,SMILES,Potency
1,COc1ccc(N2CCN(S(=O)(=O)c3ccc4c(c3)CC(=O)N4)CC2)cc1,inactive
2,COc1ccc(NC(=O)CN(C)S(=O)(=O)c2ccc(C(=O)N3CCOCC3)s2)cc1,inactive
3,CC(=O)N1CCN(c2nc(-c3ccc(Br)cc3)cs2)CC1,25.1 µM (active)
4,Brc1ccc(-c2ccc(C3Nc4cccc5cccc(c45)N3)o2)cc1,0.896 µM (active)
5,O=C(NC1CC(=O)N(c2ccccc2)C1)c1ccc(S(=O)(=O)N2CCOCC2)cc1 (stereo not given),inactive
6,CCN1c2cc(C(=O)Nc3ccc(C#N)cc3)ccc2C(=O)N2CCCCCC21 (stereo not given),inactive

# Target: Retinaldehyde dehydrogenase 3 (Homo sapiens) (UniProt P47895)
# Assay: qHTS for Inhibitors of the Aldehyde Dehydrogenase Family (ALDH1A3) Confirmatory screens (AID 2061311); also: nearly all actives have a fitted effect of over 60% in size
# Settings: ALDH inhibition qHTS; series mostly up to 46 µM
row,SMILES,Potency
1,CC(=O)Nc1sc2c(c1-c1nc3ccccc3s1)CCN(Cc1ccccc1)C2,25.1 µM (active)
2,CC(C)N1CCc2c(sc(NC(=O)Cc3ccccc3)c2-c2nc3ccccc3s2)C1,inactive
3,COc1ccc(C2=Nn3c(nnc3-c3ccccc3OC)SC2)c(OC)c1,inactive
4,COc1ccc(C2Nc3ccccc3C(=O)N2Cc2ccco2)cc1COc1ccccc1 (stereo not given),inactive
5,O=C(Nc1cccc(-c2ccc(N3CCOCC3)nn2)c1)Nc1cccc(C(F)(F)F)c1,inactive
6,COc1cc(O)c(C(CC(=O)N2CCN(c3ccc(F)cc3)CC2)c2ccc3c(c2)OCO3)c(OC)c1 (stereo not given),12.7 µM (active)
7,COc1ccc(N2CCN(S(=O)(=O)c3ccc4c(c3)CC(=O)N4)CC2)cc1,inactive
8,CC(=O)N1CCN(c2nc(-c3ccc(Br)cc3)cs2)CC1,12.6 µM (active)
9,Brc1ccc(-c2ccc(C3Nc4cccc5cccc(c45)N3)o2)cc1,7.12 µM (active)

# Target: Retinal dehydrogenase 2 (Homo sapiens) (UniProt O94788)
# Assay: qHTS for Inhibitors of the Aldehyde Dehydrogenase Family (ALDH1A2) Confirmation screens (AID 2061314); also: nearly all actives have a fitted effect of over 65% in size
# Settings: ALDH1A2 enzyme inhibition qHTS confirmation; series mostly up to 45.9 µM
row,SMILES,Potency
1,[O-][n+]1onc(-c2ccccc2)c1CO,inactive
2,COc1ccc(S(=O)(=O)N2CCC3(CC2)CC(CC(=O)NC2CC2)CCO3)cc1 (stereo not given),inactive
3,CC(C)NS(=O)(=O)c1ccc(OCC(=O)N2CCN(c3ccccc3F)CC2)cc1,inactive
4,COc1ccc(S(=O)(=O)N2C[C@@H](Oc3ccccc3)C[C@@H]2C(=O)N2CCOCC2)cc1,inactive
5,O=C([C@@H]1C[C@H](Oc2ccccc2)CN1S(=O)(=O)c1cccc(F)c1)N1CCOCC1,inactive
6,Cc1ccsc1CN(C)c1ncnc2ccc(-c3ccoc3C)cc12,11.3 µM (active)
7,CCN(CC)c1ccc(NC(=O)Nc2ccc(C(C)=O)cc2)cc1,inactive
8,CC(=O)c1ccc(NC(=O)c2cc(-c3ccc(C)s3)nc3ccccc23)cc1,inactive
9,CC(C)N1CCc2c(sc(NC(=O)C3CC3)c2-c2nc3ccccc3s2)C1,5.65 µM (active)
10,O=C1Nc2ccccc2/C1=C\c1ccc(O)c(Cl)c1,10.1 µM (active)
11,COc1ccc(-n2cc(C(=O)Nc3cc(F)ccc3F)c3ccccc3c2=O)cc1,inactive
12,N#Cc1c(-c2cccc(Br)c2)no[n+]1[O-],3.57 µM (active)
13,COC(=O)[C@H](Cc1ccc(OC)cc1)NC(=O)[C@@H]1CNCCN1S(=O)(=O)c1ccccc1,inactive
14,COC(=O)c1ccc(NC(=O)CN2CCN(c3ccc(Cl)cc3)CC2)cc1,18.2 µM (active)
15,O=C(NCCN1CCN(c2ccccc2)CC1)Nc1cccc(Br)c1,inactive
16,NC(=O)c1c(NC(=O)c2ccco2)sc2c1CCCC2,10.1 µM (active)
17,CC(C)(C)OC(=O)N1CCN(c2ccc(NCc3ccc(-c4ccc(C#N)cc4)s3)cc2)CC1,inactive
18,O=C1c2ccccc2NC(c2ccc(-c3cccs3)o2)N1O (stereo not given),7.98 µM (active)
19,COc1ccc(NC(=O)CN(C)S(=O)(=O)c2ccc(C(=O)N3CCOCC3)s2)cc1,inactive
20,O=C(NC1CC(=O)N(c2ccccc2)C1)c1ccc(S(=O)(=O)N2CCOCC2)cc1 (stereo not given),inactive
